# Records with an inconclusive call do not appear. Entries that show only a call come without a potency. Activity calls are given as the source filed them. The call rests on the fitted dose curve; in most records, active means well fitted inhibition curve with a large enough effect; inconclusive means small, poorly fitted or top-dose-only effect; inactive means no such curve, though single readings can be large or run the other way.
# Legend:
# [1] = tested on: Zika virus NS2B-NS3 protease (unlinked complex); test: Primary screen GU Rhodamine qHTS for Zika virus inhibitors: Unlinked NS2B-NS3 protease assay (AID 1347159); further: nearly all actives have a fitted effect of over 60% in size; further: potency means the concentration at half of the fitted maximal effect
# Summary of the method: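 Unlinked NS2B/NS3, 25 nM; Rhod110 peptide, 1.5 microM; compounds, up to 114 microM. Reaction run 15 min at RT in 10 mM Tris-HCl pH 8.0, 0.01% Tween 20; kinetic fluorescence change fitted with a 4-parameter Hill model.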
# [2] = tested on: Zika virus NS2B-NS3 protease (linked construct); test: Primary screen NINDS Rhodamine qHTS for Zika virus inhibitors (AID 1347160); further: nearly all actives have a fitted effect of over 55% in size
# Summary of the method: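 Single-chain NS2B-NS3 protease, 25 nM, pH 8.0; compounds preincubated 15 min. Activity: Rhodamine110 release from 1.5 microM substrate over 15 min, room temperature, data fitted to 4-parameter Hill.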
Compound,Potency [1],Potency [2]
Cn1cc(-c2cnn3c(N)c(Br)c([C@@H]4CCCNC4)nc23)cn1,inactive,inactive
C/C=C(\C)C(=O)OC1C(C)C2(O)C(C=C(CO)CC3(O)C(=O)C(C)=CC32)C2C(C)(C)C12OC(=O)C(C)C (stereo not given),inactive,inactive
COc1cc(O)cc(/C=C/c2cccc(O)c2)c1,inactive,inactive
Cc1ccc(N2CCN(CCC3NC(=O)c4ccccc43)CC2)cc1C (stereo not given),inactive,inactive
COc1cccc(NCCC2(c3ccccc3)CC(C)(C)OC(C)(C)C2)c1,inactive,inactive
COC1C(O)C(OC2CCC3(C)C(CCC45CCC6C7(COC(=O)C7)OC4(O)C6(C)CCC35)C2)OC(C)C1OC1OC(CO)C(OC2OC(CO)C(O)C(O)C2O)C(O)C1O (stereo not given),inactive,inactive
COC(=O)CC1OC(C)C2=C(O)c3c(O)cccc3C(=O)C23OC13 (stereo not given),inactive,inactive
CC(=O)O[C@H]1[C@@]2(O)C[C@H](C)[C@H](OC(=O)c3ccccc3)[C@@H]2[C@@H](OC(=O)CO)[C@]2(OC(C)=O)C[C@H]3C(=O)C(C)(C)C[C@@H]3[C@@]1(C)[C@H]2OC(C)=O,inactive,inactive
O=C(NCCCNc1nc(Nc2cccc(CN3CCOCC3)c2)ncc1C1CC1)C1CCC1,inactive,inactive
CC(C)=C[C@@H]1[C@H](CO[C@@H]2O[C@H](CO)[C@@H](O)[C@H](O)[C@H]2O)C1(C)C,inactive,inactive
C=CC(=O)Nc1ccc2ncnc(Nc3cccc(Br)c3)c2c1,44.7 µM (active),inactive
Cc1cc(C(=O)Nc2cc(Oc3ccc4nc(NC(=O)C5CC5)cn4n3)ccc2C)n(C)n1,inactive,inactive
COc1ccc(CN2CCN(C(=O)CCNC(=O)c3ccc(C(C)(C)C)cc3)CC2)cc1,inactive,inactive
CC1(C)CCCC2(C)C1C(=O)C=C(C(=O)O)C2(O)C(=O)O (stereo not given),inactive,inactive
COc1cc(C(C)=O)c(OC)c2c1OC(C)(C)C=C2,inactive,inactive
CC(=O)Nc1cccc(-c2csc(Nc3cc(C)ccn3)n2)c1,inactive,inactive
COc1ccc([C@H]2OC[C@H]3O[C@@H](O[C@H]4[C@@H]2NC[C@@H]4O)[C@H](O)[C@H]3O)cc1,inactive,inactive
C[C@H](Oc1cc(-n2cnc3ccc(CN4CCN(C)CC4)cc32)sc1C(N)=O)c1ccccc1C(F)(F)F,inactive,inactive

Compound,Potency [1],Potency [2]
Cn1sc(=O)n(Cc2ccccc2)c1=O,inactive,inactive
Cc1cc(Nc2nc(-c3ccccc3)nc3ccccc23)n[nH]1,inactive,inactive
Cc1ccc(C2(C(=O)N3CCC(n4nc(-c5ccccc5)oc4=O)CC3)CC2)cc1,inactive,inactive
Cc1nc2c(C(F)(F)F)cccc2nc1-c1ccc(-c2cccc(S(C)(=O)=O)c2)cc1,inactive,inactive
CCOc1cc(C(C)(C)C)ccc1C1=N[C@@](C)(c2ccc(Cl)cc2)[C@@](C)(c2ccc(Cl)cc2)N1C(=O)N1CCN(CC(=O)N2CCOCC2)CC1,inactive,inactive
COc1cc(/C=C/C(=O)NCCn2c(C(F)(F)F)cc3ccccc32)cc(OC)c1OC,inactive,inactive
COc1cccc(-c2cn(-c3ccc(CCN4CCC(O)CC4)cc3)c3ncnc(N)c23)c1,inactive,inactive
O=C(Nc1ccc(Cl)cc1)c1ccccc1NCc1ccncc1,inactive,inactive
C=C[C@H](/C=C\c1ccc(O)cc1)c1ccc(O)cc1,inactive,inactive
COCCNCc1ccc(-c2cc3nccc(Oc4ccc(NC(=O)C5(C(=O)Nc6ccc(F)cc6)CC5)cc4F)c3s2)nc1,inactive,inactive
C=C1C(=O)O[C@@H]2/C=C(\CO)CC/C=C(/C=O)C[C@@H](O)[C@@H]12,inactive,inactive
COc1ccc(S(=O)(=O)N2CCC[C@H]2C(=O)Nc2cc(C)cc(C)c2)cc1,inactive,inactive
COCCN(C(=O)c1cc(OC)c(OC)c(OC)c1)c1nc(-c2ccccc2)cs1,inactive,inactive
O=C(NCC1(N2CCN(c3ccccc3)CC2)CCOCC1)c1cccnc1Sc1ccccc1,inactive,inactive
Cc1cc(F)c(C(=O)Nc2cccc(-c3nncn3C(C)C)n2)cc1-n1cnc(C2CC2)c1,inactive,inactive
O=C(Nc1ccc(N(Cc2ccsc2)C(=O)Cn2nnc3ccccc32)cc1)C1CC1,inactive,inactive
O=C([C@@H](Cc1cccc(C(F)(F)F)c1)NS(=O)(=O)c1cc(F)c2c(c1)CCNC2)N1CCCC1,inactive,inactive

# Reference: PubChem BioAssay (NCATS)
